Unmarked numbers belong to inactive results.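 The calls were made as follows: active = MAPPIT score above the 99th percentile of random reference set scores in the same batch; inactive = at or below it.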

For 6 molecules, MAPPIT interaction score results are on record in the supplement of paper PMC10105736.

Holding throughout (assay): MAPPIT interaction score (arbitrary units); higher = stronger binary interaction signal, active = hit call of the paper
In one assay the target is ATPsynCF6L. To be noted: MAPPIT configuration: N-C; pair source set: screen_3. On the procedure:
(§1)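 MAPPIT in HEK293T cells: Drosophila bait and prey ORFs (from the FlyBi ORF collection) were co-transfected in quadruplicate, with two wells stimulated by erythropoietin. Interaction-dependent JAK-STAT activation was read out with a STAT-responsive firefly luciferase reporter. Positive calls use the 99th percentile of random reference set (RRS) scores within each batch […]. Batches Dvs01 and Dvs02 used the N-N configuration and Dvs04 the N-C configuration. Pairs come from FlyBi screens, CuraGen, DPiM, Finley Y2H, Lit-BM-16, Lit-BS-16 and RRS.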

The next assay has as its target CG13643. The settings on record: MAPPIT configuration: N-C; pair source set: screen_3. On the procedure:
as §1

Another assay deals with Dpm3. The settings on record: MAPPIT configuration: N-C; pair source set: screen_3. On the procedure:
as §1

A further assay concerns the target NaPi-T. The settings on record: MAPPIT configuration: N-C; pair source set: screen_4. On the procedure: as §1
A further assay deals with Pdk1. The settings on record: MAPPIT configuration: N-N; pair source set: Curagen_high_conf. On the procedure:
as §1

The next assay has as its target ATPsyndelta. To be noted: MAPPIT configuration: N-N; pair source set: DPIM. On the procedure: as §1
The next assay concerns the target ATPsynC. To be noted: MAPPIT configuration: N-C; pair source set: screen_3. On the procedure: as §1
A further assay deals with ATPsynG. To be noted: MAPPIT configuration: N-N; pair source set: Lit-BS-16. On the procedure: as §1
Another assay addresses sle. The settings on record: MAPPIT configuration: N-N; pair source set: Lit-BS-16. On the procedure:
as §1

Another assay addresses Arc1. The settings on record: MAPPIT configuration: N-N. On the procedure:
as §1

The target of the next assay is CG34382. The settings on record: MAPPIT configuration: N-N; pair source set: Curagen_high_conf. On the procedure: as §1
For the next assay, the target named is CG8441. To be noted: MAPPIT configuration: N-N; pair source set: Lit-BS-16. On the procedure:
as §1

Another assay has as its target Pbgd. The settings on record: MAPPIT configuration: N-N; pair source set: DPIM. On the procedure:
as §1

The target of the next assay is Art8. The settings on record: MAPPIT configuration: N-N; pair source set: Curagen_high_conf. On the procedure: as §1
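Also: HEK293T cells with Epo stimulation, STAT-responsive firefly luciferase reporter, fold induction versus unstimulated cells divided by the larger fold induction of two negative controls lacking either bait or prey.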

B1: Mst57Da (protein)
chain: MKFLALFVTLLVVLALVSAQKSQNTNHNVIVIGAKKPGAAPAAAAAAAPAAPPAAAPAAAPAAPEAGLADAPAES
Turning to B1, the MAPPIT interaction score with ATPsynCF6L is 0.192; in the assay with CG13643 it was -0.565; with Dpm3 it was 0.043; with NaPi-T, 1.02; in the assay with Pdk1, -0.52.

B2: ATPsynF (protein)
chain: MAFGDYPAEYNPKVHGPYDPARFYGKADVPFGQVKLGEIGAWLGRRNKTPNAVAGAVSRAWWRWQHKYVFPKRAGIAPFFQLTVASMTFFYLINYTKLKHHRNYKYH
In the case of B2, the MAPPIT interaction score with ATPsyndelta is 0.173.

B3: stas (protein)
chain: MSYCSGVAISADEGITMRNGRAKALQEHSPDQVATPLLPQVPPQEQQDLNPQQQQQQQQQQQATPQKQAMSADEKKATKKSLVIVAGIFVASLVTMCYVYAIFPELNASEKQHLKIPRDIQDAKMLAKVLDRYKDMYYFEVMFGVVVAYVFLQTFAIPGSLFLSILLGFLYKFPIALFLICFCSALGATLCYTLSNLVGRRLIRHFWPKKTSEWSKHVEEYRDSLFNYMLFLRMTPILPNWFINLASPVIGVPLHIFALGTFCGVAPPSVIAIQAGKTLQKMTSSSEAFSWTSMGILMACACASLLPGLLKNKFKHKKEA
In the case of B3, the MAPPIT interaction score with ATPsynC was 0.0375.

B4: Arp6 (protein)
chain: MANAVVVLDNGAHTAKVGLANQDEPHVVPNCIMKAKSERRRAFVGNQIDECRDTSALYYILAFQRGYLLNWHTQKTVWDYIFSKDGIGCSLENRNIVITEPQMNFQSIQEATLEILFEEYKVDGVYKTTAADLAAFNYVADSEERTTMESLNCIIIDVGYSFTHVVPFVLGRRVLQGIRRIDMGGKALTNQLKELISYRHLNVMDESHVVNQIKEDVCFVAEDFKQAMQVHYSEEKRREVTVDYVLPDFTTVKRGYVRVPGKPREDEEQQQMVSLCNERFTVPELLFNPSDIGVQQVGIPEAVADCLKACPWEAHRELLLNILIVGGSAQFPGFLPRLKRDLRALVPDDLEVSLICPEDPVRYAWYGGKEVATSPNFEEFVYTQDDYEEYGFQGINQR
B4: the MAPPIT interaction score with ATPsynG was 0.0569; in the assay with sle, -0.421.

B5: Arc1 (protein)
chain: MAQLTQMTNEQLRELIEAVRAAAVGAAGSAAAAGGADASRGKGNFSACTHSFGGTRDHDVVEEFIGNIETYKDVEGISDENALKGISLLFYGMASTWWQGVRKEATTWKEAIALIREHFSPTKPAYQIYMEFFQNKQDDHDPIDTFVIQKRALLAQLPSGRHDEETELDLLFGLLNIKYRKHISRHSVHTFKDLLEQGRIIEHNNQEDEEQLATAKNTRGSKRTTRCTYCSFRGHTFDNCRKRQKDRQEEQHEE
As to B5, the MAPPIT interaction score is 4.55 (active) with Arc1 (pair source set: screen_1); 3.68 (active) with Arc1 (pair source set: screen_2); 0.00338 in the assay with CG34382; -0.34 in the assay with CG8441; 0.22 with Pbgd.

B6: Ntmt (protein)
chain: MTTTLEEQLSDKLQMMDETTDKVQGSSKQKDDSSIAASSDAKTASPSSSDSSTKVAAPESEFYNKAQKYWSEVPATVNGMLGGLGYISAIDIQGSNVFLREIRVPGNRLALDCGAGIGRVTRNLLIPRFSCVDLVEQDPAFADKAREYCTSEDGSRGKVGQIYNVGLQKFTPTQQYDLVWTQWVLGHLTDRDLVSFFRRIKQGLAPGAFLCLKENVSSSKKTVEDRNDSSVTRPLDSYEHFLKEAGFRIVRKVKQQNFPKGLFPVYMIACKPVSKE
On to B6, for which, in the assay with Art8, the MAPPIT interaction score was 3.74 (active).
